# Assay results as given in article PMC7862700, “An all-to-all approach to the identification of sequence-specific readers for epigenetic DNA modifications on cytosine”.
# Tests used:
# Experiment in all cases: DAPPL (digital affinity profiling via proximity ligation, sequencing); 10 mM Tris-HCl pH 7.5, 50 mM NaCl, 1 mM DTT, 4% glycerol, room temperature, 30 min; GST-TFs on glutathione beads, 16-mer random dsDNA library, 0.1% formaldehyde crosslink after washing; high values mean tight binding
# FEV = target: T1, FEV (Homo sapiens, UniProt Q99581 1-238); settings: protein: recombinant; tags: N-terminal GST; dsDNA, one strand shown
# T1 sequence: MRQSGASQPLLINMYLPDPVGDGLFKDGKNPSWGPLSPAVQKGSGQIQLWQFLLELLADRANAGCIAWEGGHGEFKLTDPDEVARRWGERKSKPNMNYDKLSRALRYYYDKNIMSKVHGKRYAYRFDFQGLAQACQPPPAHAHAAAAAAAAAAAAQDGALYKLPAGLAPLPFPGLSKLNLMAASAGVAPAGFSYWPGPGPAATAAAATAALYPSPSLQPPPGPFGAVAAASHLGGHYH
# In short: (§1)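 Binding signal is each hexamer's read frequency for a factor divided by its frequency in the tag-only sample. The factors were GST-fused human transcription factors from yeast, captured on glutathione beads, DNA-barcoded and pooled with that sample. Pools were incubated with 200 nmole of a random double-stranded 16-mer DNA library in Tris/NaCl/DTT/glycerol buffer at room temperature for 30 min, then washed, crosslinked with 0.1% formaldehyde, proximity-ligated with BsaI/T4 ligase (1 h, 37 °C), PCR-amplified and sequenced on an Illumina NextSeq500.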
# ETV5 = ETV5 (Homo sapiens, UniProt P41161 1-510); settings: protein: recombinant; tags: N-terminal GST; dsDNA, one strand shown
# In short: as §1
# HSF1 = HSF1 (Homo sapiens, UniProt Q00613 1-529); settings: protein: recombinant; tags: N-terminal GST; chain copies: 3; dsDNA, one strand shown
# In short: as §1
# ELF4 = ELF4 (Homo sapiens, UniProt Q99607 1-663); settings: protein: recombinant; tags: N-terminal GST; dsDNA, one strand shown
# In short: as §1
# ELK4 = target: T2, ELK4 (Homo sapiens, UniProt P28324-2 1-405); settings: protein: recombinant; tags: N-terminal GST; dsDNA, one strand shown
# T2 sequence: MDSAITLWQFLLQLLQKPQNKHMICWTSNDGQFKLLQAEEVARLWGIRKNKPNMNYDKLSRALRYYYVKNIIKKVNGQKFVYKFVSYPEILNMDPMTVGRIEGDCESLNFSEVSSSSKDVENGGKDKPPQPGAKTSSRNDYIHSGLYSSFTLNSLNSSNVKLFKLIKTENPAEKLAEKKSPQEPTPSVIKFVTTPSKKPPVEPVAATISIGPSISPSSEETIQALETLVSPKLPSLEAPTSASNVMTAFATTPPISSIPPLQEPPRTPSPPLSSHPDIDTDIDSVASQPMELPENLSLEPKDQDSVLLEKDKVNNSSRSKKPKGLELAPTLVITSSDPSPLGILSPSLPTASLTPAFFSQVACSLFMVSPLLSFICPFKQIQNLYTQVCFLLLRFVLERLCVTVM
# In short: as §1
# ELF3 = target: T3, ELF3 (Homo sapiens, UniProt P78545 1-371); settings: protein: recombinant; tags: N-terminal GST; dsDNA, one strand shown
# T3 sequence: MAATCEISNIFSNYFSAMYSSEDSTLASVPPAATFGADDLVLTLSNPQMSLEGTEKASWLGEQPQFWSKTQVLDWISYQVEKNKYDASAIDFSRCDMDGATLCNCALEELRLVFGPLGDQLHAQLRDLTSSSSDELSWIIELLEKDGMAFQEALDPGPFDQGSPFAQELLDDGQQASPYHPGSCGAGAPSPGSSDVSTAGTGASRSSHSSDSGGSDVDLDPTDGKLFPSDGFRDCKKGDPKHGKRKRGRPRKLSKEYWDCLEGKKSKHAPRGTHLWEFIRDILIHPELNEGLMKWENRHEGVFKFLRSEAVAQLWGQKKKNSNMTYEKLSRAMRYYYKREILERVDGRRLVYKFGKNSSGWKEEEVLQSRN
# In short: as §1
# CRX = CRX (Homo sapiens, UniProt O43186 1-299); settings: protein: recombinant; tags: N-terminal GST; dsDNA, one strand shown
# In short: as §1
# ETV1 = ETV1 (Homo sapiens, UniProt P50549 1-477); settings: protein: recombinant; tags: N-terminal GST; dsDNA, one strand shown
# In short: as §1
# ERF = target: T4, ERF (Homo sapiens, UniProt P50548 1-548); settings: protein: recombinant; tags: N-terminal GST; dsDNA, one strand shown
# T4 sequence: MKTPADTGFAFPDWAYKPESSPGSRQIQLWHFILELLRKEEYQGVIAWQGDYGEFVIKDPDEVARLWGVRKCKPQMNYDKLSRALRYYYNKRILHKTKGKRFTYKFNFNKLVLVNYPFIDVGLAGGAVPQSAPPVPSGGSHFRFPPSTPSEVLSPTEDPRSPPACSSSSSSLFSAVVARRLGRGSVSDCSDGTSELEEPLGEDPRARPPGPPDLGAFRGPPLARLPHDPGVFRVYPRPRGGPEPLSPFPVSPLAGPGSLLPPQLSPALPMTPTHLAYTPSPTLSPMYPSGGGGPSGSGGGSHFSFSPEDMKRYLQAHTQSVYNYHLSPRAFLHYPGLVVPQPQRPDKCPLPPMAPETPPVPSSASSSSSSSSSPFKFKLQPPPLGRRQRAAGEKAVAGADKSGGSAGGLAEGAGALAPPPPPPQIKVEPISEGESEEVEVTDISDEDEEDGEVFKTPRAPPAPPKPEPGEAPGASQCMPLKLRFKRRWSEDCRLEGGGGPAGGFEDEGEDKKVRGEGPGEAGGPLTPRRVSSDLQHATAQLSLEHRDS
# In short: as §1
# ETV3L = target: T5, ETV3L (Homo sapiens, UniProt Q6ZN32 1-361); settings: protein: recombinant; tags: N-terminal GST; dsDNA, one strand shown
# T5 sequence: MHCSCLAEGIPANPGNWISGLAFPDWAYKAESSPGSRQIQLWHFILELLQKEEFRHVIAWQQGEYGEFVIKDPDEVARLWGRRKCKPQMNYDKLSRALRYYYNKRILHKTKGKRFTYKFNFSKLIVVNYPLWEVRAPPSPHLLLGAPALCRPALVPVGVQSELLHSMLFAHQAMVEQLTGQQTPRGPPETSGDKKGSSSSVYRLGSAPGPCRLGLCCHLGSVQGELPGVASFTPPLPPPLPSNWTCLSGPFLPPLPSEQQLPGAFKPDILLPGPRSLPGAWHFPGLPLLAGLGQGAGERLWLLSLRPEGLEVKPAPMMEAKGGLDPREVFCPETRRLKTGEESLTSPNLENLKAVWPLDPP
# In short: as §1
# ETS2 = target: T6, ETS2 (Homo sapiens, UniProt P15036 1-469); settings: protein: recombinant; tags: N-terminal GST; dsDNA, one strand shown
# T6 sequence: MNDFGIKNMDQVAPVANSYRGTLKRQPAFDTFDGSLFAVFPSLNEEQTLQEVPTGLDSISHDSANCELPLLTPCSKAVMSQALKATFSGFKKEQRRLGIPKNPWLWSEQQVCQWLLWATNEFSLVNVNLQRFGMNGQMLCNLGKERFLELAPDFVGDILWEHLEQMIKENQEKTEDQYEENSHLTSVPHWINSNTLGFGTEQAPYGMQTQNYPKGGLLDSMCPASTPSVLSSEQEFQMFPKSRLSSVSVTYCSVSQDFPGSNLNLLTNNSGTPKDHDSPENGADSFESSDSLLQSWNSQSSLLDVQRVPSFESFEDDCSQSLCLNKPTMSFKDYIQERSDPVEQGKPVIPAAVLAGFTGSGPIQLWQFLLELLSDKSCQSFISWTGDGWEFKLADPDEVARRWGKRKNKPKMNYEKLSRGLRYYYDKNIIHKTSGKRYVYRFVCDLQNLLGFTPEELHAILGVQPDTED
# In short: as §1
# SPDEF = target: T7, SPDEF (Homo sapiens, UniProt O95238 1-335); settings: protein: recombinant; tags: N-terminal GST; dsDNA, one strand shown
# T7 sequence: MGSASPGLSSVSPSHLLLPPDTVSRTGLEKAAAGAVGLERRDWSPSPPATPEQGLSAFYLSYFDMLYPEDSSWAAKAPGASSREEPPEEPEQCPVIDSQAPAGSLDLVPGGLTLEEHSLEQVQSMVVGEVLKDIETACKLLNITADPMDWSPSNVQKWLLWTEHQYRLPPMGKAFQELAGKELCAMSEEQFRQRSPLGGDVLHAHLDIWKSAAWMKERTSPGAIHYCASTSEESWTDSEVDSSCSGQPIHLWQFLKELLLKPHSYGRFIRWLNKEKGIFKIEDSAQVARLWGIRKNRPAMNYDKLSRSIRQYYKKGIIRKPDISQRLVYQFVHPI
# In short: as §1
# ETV7 = target: T8, ETV7 (Homo sapiens, UniProt Q9Y603 1-341); settings: protein: recombinant; tags: N-terminal GST; dsDNA, one strand shown
# T8 sequence: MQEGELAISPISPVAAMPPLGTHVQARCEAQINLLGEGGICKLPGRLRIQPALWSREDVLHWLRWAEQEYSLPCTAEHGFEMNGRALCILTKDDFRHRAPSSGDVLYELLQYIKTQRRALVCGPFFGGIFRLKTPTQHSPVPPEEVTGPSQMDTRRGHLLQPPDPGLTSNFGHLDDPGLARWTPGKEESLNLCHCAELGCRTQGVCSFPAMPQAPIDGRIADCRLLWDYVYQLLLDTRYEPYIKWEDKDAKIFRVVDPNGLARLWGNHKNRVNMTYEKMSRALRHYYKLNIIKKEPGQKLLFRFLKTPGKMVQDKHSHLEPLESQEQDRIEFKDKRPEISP
# In short: as §1
# ELF5 = target: T9, ELF5 (Homo sapiens, UniProt Q9UKW6-2 1-255); settings: protein: recombinant; tags: N-terminal GST; dsDNA, one strand shown
# T9 sequence: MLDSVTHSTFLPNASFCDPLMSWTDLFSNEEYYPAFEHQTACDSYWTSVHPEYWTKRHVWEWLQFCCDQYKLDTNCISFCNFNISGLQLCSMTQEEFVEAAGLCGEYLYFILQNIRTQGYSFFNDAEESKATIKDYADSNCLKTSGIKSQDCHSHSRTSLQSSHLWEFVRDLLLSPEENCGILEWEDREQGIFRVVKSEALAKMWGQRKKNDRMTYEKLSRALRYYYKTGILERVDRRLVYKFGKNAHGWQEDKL
# In short: as §1
# ETV3 = target: T10, ETV3 (Homo sapiens, UniProt P41162-2 1-143); settings: protein: recombinant; tags: N-terminal GST; dsDNA, one strand shown
# T10 sequence: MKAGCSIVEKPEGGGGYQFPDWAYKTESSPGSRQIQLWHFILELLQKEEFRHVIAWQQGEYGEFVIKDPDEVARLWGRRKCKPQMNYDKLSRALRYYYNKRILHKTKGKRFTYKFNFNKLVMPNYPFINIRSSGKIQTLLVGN
# In short: as §1
# ETV6 = ETV6 (Homo sapiens, UniProt P41212 1-452); settings: protein: recombinant; tags: N-terminal GST; dsDNA, one strand shown
# In short: as §1
# ETV2 = target: T11, ETV2 (Homo sapiens, UniProt O00321 1-342); settings: protein: recombinant; tags: N-terminal GST; dsDNA, one strand shown
# T11 sequence: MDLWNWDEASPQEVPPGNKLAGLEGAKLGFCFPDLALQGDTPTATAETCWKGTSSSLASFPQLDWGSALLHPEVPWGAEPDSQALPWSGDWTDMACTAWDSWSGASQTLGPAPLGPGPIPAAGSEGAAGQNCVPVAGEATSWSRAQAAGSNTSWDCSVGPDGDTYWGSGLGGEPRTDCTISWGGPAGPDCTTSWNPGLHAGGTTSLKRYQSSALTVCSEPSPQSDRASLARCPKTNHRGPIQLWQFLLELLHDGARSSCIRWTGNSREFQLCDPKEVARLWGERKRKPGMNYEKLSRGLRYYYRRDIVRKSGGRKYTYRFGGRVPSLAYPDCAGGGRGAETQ
# In short: as §1
# HSF1, sequence (Q00613 whole entry): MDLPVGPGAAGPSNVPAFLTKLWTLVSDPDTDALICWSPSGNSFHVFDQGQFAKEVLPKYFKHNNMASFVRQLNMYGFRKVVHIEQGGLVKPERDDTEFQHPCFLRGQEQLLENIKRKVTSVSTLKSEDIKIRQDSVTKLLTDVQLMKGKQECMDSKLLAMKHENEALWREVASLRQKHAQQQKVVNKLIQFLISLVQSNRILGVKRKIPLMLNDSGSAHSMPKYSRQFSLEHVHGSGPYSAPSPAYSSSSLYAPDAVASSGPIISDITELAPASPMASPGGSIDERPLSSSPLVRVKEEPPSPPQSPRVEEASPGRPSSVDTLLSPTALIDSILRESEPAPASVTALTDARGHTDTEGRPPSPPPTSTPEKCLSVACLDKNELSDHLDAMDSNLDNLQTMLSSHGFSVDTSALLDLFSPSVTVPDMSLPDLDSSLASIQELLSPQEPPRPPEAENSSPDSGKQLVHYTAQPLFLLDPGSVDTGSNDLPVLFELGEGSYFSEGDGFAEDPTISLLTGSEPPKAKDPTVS
# ETV1, sequence (P50549 whole entry): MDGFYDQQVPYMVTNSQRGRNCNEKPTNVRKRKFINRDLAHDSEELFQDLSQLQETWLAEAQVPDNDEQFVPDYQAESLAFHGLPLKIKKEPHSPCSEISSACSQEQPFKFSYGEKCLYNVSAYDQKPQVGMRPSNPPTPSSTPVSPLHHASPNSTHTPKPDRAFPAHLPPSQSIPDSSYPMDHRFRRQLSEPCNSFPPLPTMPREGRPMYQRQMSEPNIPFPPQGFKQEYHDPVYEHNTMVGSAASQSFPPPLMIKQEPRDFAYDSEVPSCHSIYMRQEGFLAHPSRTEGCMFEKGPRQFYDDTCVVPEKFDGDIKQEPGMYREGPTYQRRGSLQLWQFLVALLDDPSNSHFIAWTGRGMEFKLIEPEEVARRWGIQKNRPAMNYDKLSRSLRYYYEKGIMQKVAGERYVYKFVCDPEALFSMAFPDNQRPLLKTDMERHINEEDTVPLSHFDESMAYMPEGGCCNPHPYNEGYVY
# CRX, sequence (O43186 whole entry): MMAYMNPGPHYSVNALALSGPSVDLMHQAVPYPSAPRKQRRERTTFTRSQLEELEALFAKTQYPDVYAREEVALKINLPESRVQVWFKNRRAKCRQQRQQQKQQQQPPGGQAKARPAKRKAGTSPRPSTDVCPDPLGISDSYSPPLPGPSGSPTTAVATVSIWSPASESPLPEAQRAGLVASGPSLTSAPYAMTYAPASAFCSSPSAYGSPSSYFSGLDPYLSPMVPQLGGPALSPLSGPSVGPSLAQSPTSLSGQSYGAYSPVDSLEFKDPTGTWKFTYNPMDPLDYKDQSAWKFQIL
# ETV5, sequence (P41161 whole entry): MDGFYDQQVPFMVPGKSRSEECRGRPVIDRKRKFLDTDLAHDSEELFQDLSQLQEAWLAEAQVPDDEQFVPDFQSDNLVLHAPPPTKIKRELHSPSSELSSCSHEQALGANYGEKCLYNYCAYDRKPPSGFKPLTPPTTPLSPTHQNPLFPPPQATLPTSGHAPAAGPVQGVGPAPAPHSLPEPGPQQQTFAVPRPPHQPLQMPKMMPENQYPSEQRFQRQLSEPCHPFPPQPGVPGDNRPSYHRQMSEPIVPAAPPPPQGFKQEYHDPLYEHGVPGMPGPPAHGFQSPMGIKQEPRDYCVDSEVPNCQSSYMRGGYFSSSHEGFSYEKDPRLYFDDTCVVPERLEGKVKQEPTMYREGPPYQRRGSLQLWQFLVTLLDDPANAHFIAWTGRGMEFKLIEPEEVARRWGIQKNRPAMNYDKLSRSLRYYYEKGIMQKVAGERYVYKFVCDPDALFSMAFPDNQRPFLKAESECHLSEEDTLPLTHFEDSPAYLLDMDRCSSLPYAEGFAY
# ELF4, sequence (Q99607 whole entry): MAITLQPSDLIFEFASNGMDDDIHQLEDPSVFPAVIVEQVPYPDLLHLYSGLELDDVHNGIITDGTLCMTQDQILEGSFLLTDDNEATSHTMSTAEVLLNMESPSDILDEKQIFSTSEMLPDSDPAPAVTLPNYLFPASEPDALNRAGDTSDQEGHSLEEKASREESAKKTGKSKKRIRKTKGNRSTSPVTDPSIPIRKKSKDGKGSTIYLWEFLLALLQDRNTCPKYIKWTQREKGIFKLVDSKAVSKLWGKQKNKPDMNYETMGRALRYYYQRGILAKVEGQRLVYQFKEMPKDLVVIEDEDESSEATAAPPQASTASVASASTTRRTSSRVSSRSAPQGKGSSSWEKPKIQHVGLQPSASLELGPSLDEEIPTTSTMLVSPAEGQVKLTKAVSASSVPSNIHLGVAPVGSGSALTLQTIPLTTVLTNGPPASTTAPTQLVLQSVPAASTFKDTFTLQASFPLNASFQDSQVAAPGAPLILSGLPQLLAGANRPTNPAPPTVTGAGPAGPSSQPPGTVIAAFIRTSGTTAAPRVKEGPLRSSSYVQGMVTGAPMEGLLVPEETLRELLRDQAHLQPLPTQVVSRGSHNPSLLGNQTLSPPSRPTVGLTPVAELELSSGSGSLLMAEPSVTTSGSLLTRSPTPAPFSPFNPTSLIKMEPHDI
# ETV6, sequence (P41212 whole entry): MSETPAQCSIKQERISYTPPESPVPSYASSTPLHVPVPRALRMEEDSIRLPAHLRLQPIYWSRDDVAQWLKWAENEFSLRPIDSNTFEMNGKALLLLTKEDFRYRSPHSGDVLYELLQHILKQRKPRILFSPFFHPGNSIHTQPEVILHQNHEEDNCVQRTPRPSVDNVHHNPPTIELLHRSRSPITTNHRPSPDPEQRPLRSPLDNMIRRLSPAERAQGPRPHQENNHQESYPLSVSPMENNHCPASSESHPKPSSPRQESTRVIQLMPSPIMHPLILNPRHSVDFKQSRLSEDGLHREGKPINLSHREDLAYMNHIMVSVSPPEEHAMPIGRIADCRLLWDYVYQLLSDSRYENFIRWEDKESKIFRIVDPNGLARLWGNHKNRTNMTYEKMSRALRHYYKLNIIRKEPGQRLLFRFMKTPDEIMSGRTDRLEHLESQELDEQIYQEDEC
sequence,measurement,setting,value
CGGCTA,binding signal,FEV,"1.23 fold enrichment (6-mer frequency, TF over GST control)"
same,binding signal,ETV5,"1.19 fold enrichment (6-mer frequency, TF over GST control)"
same,binding signal,HSF1,"1.07 fold enrichment (6-mer frequency, TF over GST control)"
same,binding signal,ELF4,"1.07 fold enrichment (6-mer frequency, TF over GST control)"
same,binding signal,ELK4,"1.11 fold enrichment (6-mer frequency, TF over GST control)"
same,binding signal,ELF3,"1.05 fold enrichment (6-mer frequency, TF over GST control)"
same,binding signal,CRX,"1.18 fold enrichment (6-mer frequency, TF over GST control)"
same,binding signal,ETV1,"1.2 fold enrichment (6-mer frequency, TF over GST control)"
same,binding signal,ERF,"1.07 fold enrichment (6-mer frequency, TF over GST control)"
same,binding signal,ETV3L,"1.19 fold enrichment (6-mer frequency, TF over GST control)"
same,binding signal,ETS2,"1.07 fold enrichment (6-mer frequency, TF over GST control)"
same,binding signal,SPDEF,"1.25 fold enrichment (6-mer frequency, TF over GST control)"
same,binding signal,ETV7,"1.26 fold enrichment (6-mer frequency, TF over GST control)"
same,binding signal,ELF5,"1.19 fold enrichment (6-mer frequency, TF over GST control)"
same,binding signal,ETV3,"1.12 fold enrichment (6-mer frequency, TF over GST control)"
same,binding signal,ETV6,"1.27 fold enrichment (6-mer frequency, TF over GST control)"
ACAGAT,binding signal,ETV5,"1 fold enrichment (6-mer frequency, TF over GST control)"
same,binding signal,HSF1,"1.1 fold enrichment (6-mer frequency, TF over GST control)"
same,binding signal,ELF4,"1.05 fold enrichment (6-mer frequency, TF over GST control)"
same,binding signal,ELK4,"1.04 fold enrichment (6-mer frequency, TF over GST control)"
same,binding signal,ETV2,"1.05 fold enrichment (6-mer frequency, TF over GST control)"
same,binding signal,CRX,"1.27 fold enrichment (6-mer frequency, TF over GST control)"
same,binding signal,ETV1,"1.05 fold enrichment (6-mer frequency, TF over GST control)"
same,binding signal,ERF,"1.06 fold enrichment (6-mer frequency, TF over GST control)"
same,binding signal,ETV3L,"1.01 fold enrichment (6-mer frequency, TF over GST control)"
same,binding signal,ETS2,"1.03 fold enrichment (6-mer frequency, TF over GST control)"
same,binding signal,SPDEF,"1.05 fold enrichment (6-mer frequency, TF over GST control)"
same,binding signal,ETV7,"1.12 fold enrichment (6-mer frequency, TF over GST control)"
same,binding signal,ETV3,"1.02 fold enrichment (6-mer frequency, TF over GST control)"
